AHR activator: activators of human aryl hydrocarbon receptor; activation, % at 5 µM; hit rate 2.5% among 320,000; AID 2796; P35869; AHR-responsive luciferase reporter cells, luminescence; in the data active = activation above about 47%;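 also: 0% = vehicle wells and 100% = reference agonist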
DAX1 inh: NR0B1 (DAX1) inhibition. HEK293 Gal4-DAX1 luciferase reporter, luminescence. inhibition, % at 6.75 µM. hit rate 0.99% among 340,000;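 active = inhibition above the mean over all tested compounds plus 3 SD, cut at about 4.2% in these data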;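 also: 0% = DAX1-transfected cells with DMSO and 100% = empty-vector control cells with DMSO; inhibition shows as a rise in luminescence from relieved DAX1 repression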
FXN GAA850 act: activators of GAA850 frataxin (FXN) promoter. HEK293 lucGAA850 FXN promoter luciferase reporter, 24 h; percent of 10 µM SAHA response. activation, % at 6 µM. AID 540364. hit rate 0.56% among 360,000;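 active = activation above the average of all compounds screened plus 3 SD, cutoff fixed separately per campaign, cut at about 7.5% in these data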;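 also: 0% = DMSO wells and 100% = 10 µM SAHA wells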
HSF1 inh: HSF1 inhibition. NIH3T3-HGL HSE-luciferase, MG132-induced, luminescence 8 h; stronger effect = lower value. activity change, negative = inhibition, % at 7.5 µM (by protocol). hit rate 0.77% among 300,000;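 active = more than half of replicate wells show activity change below -50%, luminescence cut by over half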;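 also: luciferase reports HSF-1 transcriptional activity via heat shock element; 0% = median of DMSO wells and -100% = zero luminescence signal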
HSF1 activator: increases HSF-1 driven luciferase reporter signal. NIH3T3-HGL HSF-1 luciferase reporter, MG132, 8 h; 100% = twice DMSO control signal. activation, % at 9 µM. hit rate 1.7% among 300,000. AID 504408;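 active = mean replicate activation of at least 50% with a set share of replicates each reaching 50%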;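 also: 0% = median of the neutral control wells and 100% = twice that signal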
AHR act cf: human AHR activation, confirmation; shares compounds with AHR activator; human cells, AHR-responsive luciferase reporter, luminescence; activation, % at 9 µM; hit rate 87% among 2,300; in the data active = activation above about 49%;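 also: HepG2 hepatoma cells carrying a DRE-driven firefly luciferase reporter; 0% = vehicle wells and 100% = reference agonist wells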
PXR act counter: counter-screen for AHR activators: human PXR activators. shares compounds with AHR activator. cell-based PXR reporter, luciferase luminescence. activation, % at 11.6 µM. hit rate 88% among 2,300. AID 434939; in the data active = activation above about 11%;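 also: human hepatoma DPX-2 cells expressing full-length human PXR; 0% = DMSO and 100% = reference agonist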
Target sequence (O75469 whole entry, looked up): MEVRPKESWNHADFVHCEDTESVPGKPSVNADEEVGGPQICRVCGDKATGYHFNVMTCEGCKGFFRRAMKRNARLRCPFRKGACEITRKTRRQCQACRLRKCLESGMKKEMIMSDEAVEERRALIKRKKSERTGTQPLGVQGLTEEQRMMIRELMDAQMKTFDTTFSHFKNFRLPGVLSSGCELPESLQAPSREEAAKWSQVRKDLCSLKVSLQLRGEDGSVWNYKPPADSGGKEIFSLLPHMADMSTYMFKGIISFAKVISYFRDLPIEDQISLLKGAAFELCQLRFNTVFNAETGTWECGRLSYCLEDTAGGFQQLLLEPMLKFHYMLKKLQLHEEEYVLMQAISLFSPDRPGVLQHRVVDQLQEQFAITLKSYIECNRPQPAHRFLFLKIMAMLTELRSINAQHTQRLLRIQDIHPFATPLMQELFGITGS
Numbers without * were called inactive; / = no result given. In the library only some 5.4% were active in any assay of this set; here they are far more common.

SMILES | AHR activator | DAX1 inh | FXN GAA850 act | HSF1 inh | HSF1 activator | AHR act cf | PXR act counter
CCN(CC)C(=O)COc1coc(CN2CCN(c3ccccc3)CC2)cc1=O | 0 | 0 | 1 | 0 | 7 | / | /
COc1cc2nc(Nc3ccc(C)c(C)c3)nc(N)c2cc1OC | 12 | -2 | 0 | 0 | -16 | / | /
CC1CCN(C(=O)CN2C(=O)NC3(CCCCCC3)C2=O)CC1 | 2 | 0 | 1 | / | / | / | /
CCn1c(=O)c(C(=O)Nc2ncccc2C)c(O)c2ccccc21 | 111* | 0 | 3 | -2 | 2 | 96* | 26*
CCCS(=O)(=O)Nc1cccc(-c2nc3cccnc3s2)c1 | 91* | 0 | 6 | -6 | 2 | 99* | 40*
COc1ccc(-c2nc(C)sc2CC(=O)O)cc1OC | 2 | 0 | 3 | 1 | -10 | / | /
COc1oc(-c2ccccc2C)nc1C(F)(F)F | -2 | 1 | 2 | 2 | -2 | / | /
COCCCNC(=O)CNC(=O)c1nn(-c2ccc(OC)cc2OC)c(=O)c2ccccc12 | 0 | 0 | 0 | -6 | 2 | / | /
O=C(CN1C(=O)CCC1=O)Nc1nc(-c2cccs2)cs1 | 3 | 1 | -1 | 2 | 11 | / | /
O=C(CCN1C(=O)c2ccccc2C1=O)Nc1ccc(-c2cn3ccsc3n2)cc1 | 102* | 1 | -4 | 11 | 12 | 125* | 25*
c1ccc(-c2ccc3c(c2)c2c4n3CCN=C4CCC2)cc1 | 93* | -1 | 3 | -1 | 1 | 84* | 11*
O=C(CN1CCN(c2ccccc2O)CC1)Nc1ccccc1C(=O)NCCc1ccccc1 | 91* | -2 | 0 | / | / | 93* | 85*
CCOc1ccc2oc(C(=O)Nc3ccc4c(c3)OCO4)c(C)c2c1 | 83* | 0 | 4 | 17 | 31 | 38 | 25*
CC(=O)N(Cc1ccco1)c1nc(C(=O)Nc2ccc(Cl)cc2)c(C)s1 | 90* | -1 | 0 | 15 | 53* | 66* | 63*
CC1(c2ccccc2)CC(c2ccccc2)=Nc2ccccc2N1 (stereo unspecified) | 12 | 4 | 5 | 14 | 11 | / | /
Nc1nc(/C=C/c2ccc(F)cc2)nc(-c2ccccc2O)n1 | 109* | -1 | 2 | 15 | 11 | 136* | 18*
CCOC(=O)c1c(S(=O)(=O)NCC(=O)NCc2cccc(C)c2)c(C)n(C)c1C | 2 | 2 | -1 | 2 | 5 | / | /
O=C(Nc1ccc2c(c1)OCO2)Nc1ccc2c(c1)OCO2 | 106* | 1 | 4 | 16 | 18 | 45 | 28*
c1ccc(-c2cc3ccccc3cn2)cc1 | 37 | 3 | 3 | / | / | / | /
COc1ccc(/C=N/Nc2snc(SC)c2C#N)cc1OC | 84* | 1 | 5 | 40 | 42 | 137* | 25*
CN(C)Cc1c(C(=O)N/N=C/c2ccncc2)nnn1-c1nonc1N | 1 | -1 | 2 | 5 | 14 | / | /
O=C(CCl)Nc1cccc(-c2cnc3ccccc3n2)c1 | 118* | -3 | -13 | -16 | -28 | 29 | 9
CCN(Cc1ccncc1)C(=O)c1ccco1 | -1 | 1 | 1 | -4 | -4 | / | /
CCCN1CCN(C(=O)C(NC(=O)c2ccco2)C(C)C)CC1 (stereo unspecified) | 1 | -1 | 3 | -5 | -4 | / | /
COC(=O)CSc1ccc2nnc(CCNS(=O)(=O)c3ccccc3)n2n1 | 1 | 3 | 1 | -3 | -9 | / | /
CCc1cc(/C(Cc2ccc3ccccc3n2)=N\O)c(O)cc1O | 88* | 0 | -1 | 7 | 7 | 55* | /
c1ccc2c(c1)[nH]c1c(N3CCN(C4CCCCC4)CC3)ncnc12 | 80* | 1 | 0 | 26 | -8 | 68* | 14*
CC[C@@]1(C(=O)OC)N[C@H](CN(C)C(=O)Nc2ccc(Cl)cc2)[C@@H]2C(=O)N(C)C(=O)[C@@H]21 | 2 | 0 | -2 | / | / | / | /
CCCC(=O)Nc1ccc2oc(-c3ccncc3)nc2c1 | -2 | 1 | 2 | -20 | -38 | / | /
Cc1cccc(-n2c(=O)[nH]c3c(C(N)=O)nc(-c4ccccc4Cl)nc32)c1 | 94* | 0 | 1 | 0 | 11 | 72* | 12*

Assay outcomes: PubChem BioAssay, several laboratories
